These results are taken from PubChem BioAssay (Tox21).

Structures are written as SMILES. “And” between values parts separate entries of the source, which are not always exact repeats. Equal entries are not always repeated. Results filed as inconclusive are left out. More than one record can exist for a structure, and the calls need not agree. The source made the active and inactive calls. Unless noted, calls come from the whole dose curve.

The nature of test [1]: Nuclear factor erythroid 2-related factor 2/antioxidant responsive element (Nrf2/ARE) small molecule agonists: qHTS cell viability counter screen in human keratinocytes (AID 1919968; active = well fitted curve in the direction sought with a large enough effect in the repeat runs; an effect the other way counts as inactive or inconclusive; note: nearly all actives have a fitted effect of over 55% in size; note: potency is the fitted concentration of half-maximal effect). The essentials: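 Stably transfected HaCaT (KeratinoSens), 1,500/well. Test agents in DMSO were applied for 23 h, 37 C/5% CO2. CellTiter-Fluor was incubated 1 h before the fluorescence read.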
A general note: qHTS replaces the single test concentration by a dilution series.

Test [2] is described as follows: Nuclear factor erythroid 2-related factor 2/antioxidant responsive element (Nrf2/ARE) small molecule agonists: luciferase reporter gene qHTS assay in human keratinocytes (AID 1919969). Note: nearly all actives have a fitted effect of over 35% in size. Note: potency is the fitted concentration of half-maximal effect.
Test [3] has as its target Gonadotropin-releasing hormone receptor (Homo sapiens) (UniProt P30968). Kind of test: Human gonadotropin-releasing hormone receptor (GnRHR) small molecule agonists, calcium flux assay in GnRHR-HEK293 cells (AID 1920063). Note: nearly all actives have a fitted effect of over 35% in size. The essentials: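 Stable human GnRHR HEK293 line. 18 h plating, then calcium dye for 1 h at 37 C. Agonist-mode compound addition from DMSO stocks; fluorescence monitored 3 min.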
In general terms: Calcium assays in cells follow changes in intracellular calcium, usually with a dye or a luminescent sensor.

Test [4] addresses KiSS-1 receptor (Homo sapiens) (UniProt Q969F8). Put plainly: Human kisspeptin (KISS1R) small molecule agonists, calcium flux assay in KISS1R-HEK293 cells (AID 1920064; active = well fitted curve in the direction sought with a large enough effect in the repeat runs; an effect the other way counts as inactive or inconclusive). The essentials:
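After overnight (18 h) culture at 37 C/5% CO2, human KISS1R-HEK293 cells received calcium dye for 1 h, then test compound; emission at 540 nm (excitation 480 nm) was tracked for 3 min.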

A short description of test [5]: G protein-coupled receptor (GPCR) small molecule agonists, calcium flux assay: HEK293 wild type cell line counter screen (AID 1920065). The essentials: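 Following 18 h incubation at 37 C/5% CO2, plates got calcium dye for 1 h; compounds, ATP or DMSO were then pinned in and fluorescence followed kinetically (480/540 nm).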
Test [6] is described as follows: p53 small molecule agonists, cell-based qHTS assay with human liver microsomes (AID 1963577). The procedure, abridged:
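Fluorescence of the beta-lactamase reporter in p53RE-bla cells, detected with LiveBLAzer substrate (2 h, room temperature, dark), served as the read-out after 16 h compound exposure at 37 C with human liver microsomes and NADPH, each 0.5 mg/mL final.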

A short description of test [7]: p53 small molecule agonists, cell-based qHTS assay with rat liver microsomes (AID 1963578). The essentials:
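Cells carrying a p53 response element–beta-lactamase reporter were plated and rested 5 h, then dosed with compound in DMSO plus rat liver microsomes and NADPH, each at 0.5 mg/mL final. After 16 h at 37 C, LiveBLAzer substrate was added for 2 h.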

Test [8] can be described thus: p53 small molecule agonists, cell-based qHTS assay with human liver microsomes: qHTS cell viability counter screen (AID 1963579). Note: nearly all actives have a fitted effect of over 45% in size. Note: potency is the fitted concentration of half-maximal effect. The procedure, abridged:
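Cytotoxicity counter screen: p53RE-bla, 4,000 cells/well; 5 h settle, 37 C/5% CO2; cpd + HLM 0.5 mg/mL + NADPH 0.5 mg/mL (final); 16 h, 37 C; CellTiter-Glo, 30 min RT, luminescence.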

Test [9] is described as follows: p53 small molecule agonists, cell-based qHTS assay: qHTS cell viability counter screen (AID 1963581). Note: nearly all actives have a fitted effect of over 45% in size. Note: potency is the fitted concentration of half-maximal effect. The essentials: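 qHTS counter screen: 16 h compound exposure at 37 C of p53RE-bla HCT-116 cells (4,000 per well, seeded 5 h prior), cell viability by ATP luminescence.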
The target in test [10] is 5-hydroxytryptamine receptor 2A (Homo sapiens) (UniProt P28223). Put plainly: 5-hydroxytryptamine receptor 2A (HTR2A) small molecule antagonists, cell-based qHTS assay (AID 1963586). Note: nearly all actives have a fitted effect of over 45% in size. Note: potency is the fitted concentration of half-maximal effect. The procedure, abridged:
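CHO cells stably expressing human HTR2A were plated for 18 h at 37 C, then loaded with calcium dye for 1 h. Compounds were preincubated 5 min at room temperature before DOI (4 nM solution) was added. Kinetic fluorescence was read for 3 min.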

For test [11], the target named is Muscarinic acetylcholine receptor M1 (Homo sapiens) (UniProt P11229). Kind of test: Cholinergic receptor muscarinic 1 (CHRM1) small molecule antagonists, cell-based qHTS assay (AID 1963588). Note: nearly all actives have a fitted effect of over 40% in size. The essentials: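 Compounds were tested at 15 concentrations in three independent runs. Dye-loaded CHRM1-CHO cells were exposed 5 min at room temperature before stimulation by acetylcholine added at 50nM. Intracellular calcium was read kinetically on FDSS for 3 min.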

For test [12], the target named is Beta-2 adrenergic receptor (Homo sapiens) (UniProt P07550). Kind of test: Adrenergic beta2 receptor (ADRB2) small molecule antagonists, cell-based qHTS assay (AID 1963592). Note: nearly all actives have a fitted effect of over 50% in size. Note: potency is the fitted concentration of half-maximal effect. The essentials:
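Assay format: CHO-ADRB2 cells, 18-20hr seeding at 37C/5% CO2, then compound plus 1nM isoproterenol agonist mix for 0.5hr RT. Homogeneous time-resolved fluorescence cAMP detection after 1hr, expressed as 665/615 nm ratio.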

Test [13] deals with D(2) dopamine receptor (Homo sapiens) (UniProt P14416). Kind of test: Dopamine D2 receptor (DRD2) small molecule agonists, cell-based qHTS assay (AID 1963594). Note: nearly all actives have a fitted effect of over 35% in size. The procedure, abridged: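 HEK293 cells stably expressing human DRD2, pre-treated with PDE inhibitor Ro20-1724 (0.1 mM final) and compound 10 min at room temperature, then stimulated with NKH477 (200nM […]) for 30 min. cAMP read by HTRF (665/620 nm).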

The target is the same in test [14]. Kind of test: Dopamine D2 receptor (DRD2) small molecule antagonists, cell-based qHTS assay (AID 1963595; active = well fitted inhibition curve with a large enough effect in the signal ratio in the repeat runs, with a control signal flat; the % refers to the signal ratio). The procedure, abridged: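 HEK293 cells stably expressing DRD2, preincubated with 0.1 mM Ro20-1724 and compounds 10 min, were stimulated with 200 nM NKH477 plus 12 nM quinpirole for 30 min at room temperature; cAMP measured by HTRF (665/620 nm).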
The nature of test [15]: p53 small molecule agonists, cell-based qHTS assay (AID 1963582; active = well fitted activation curve with a large enough effect in the signal ratio in the repeat runs, not every such curve was filed as active; the % refers to the signal ratio; note: potency is the fitted concentration of half-maximal effect). The procedure, abridged: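 Measured: fluorescence from cleaved LiveBLAzer substrate. System: p53RE-bla cells, 16 h compound treatment at 37 C, 2 h substrate step at room temperature.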
A short description of test [16]: p53 small molecule agonists, cell-based qHTS assay with rat liver microsomes: qHTS cell viability counter screen (AID 1963580). Note: nearly all actives have a fitted effect of over 45% in size. Note: potency is the fitted concentration of half-maximal effect. The procedure, abridged: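 Cytotoxicity counter screen: intracellular ATP measured by CellTiter-Glo luminescence in the same wells as the beta-lactamase reporter read, on HCT-116 p53RE-bla cells exposed 16 h at 37 C to compounds with rat liver microsomes and NADPH, each 0.5 mg/mL final.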

Test [17] deals with 5-hydroxytryptamine receptor 2A (Homo sapiens) (UniProt P28223). Put plainly: 5-hydroxytryptamine receptor 2A (HTR2A) small molecule agonists, cell-based qHTS assay (AID 1963587). Note: nearly all actives have a fitted effect of over 30% in size. The procedure, abridged: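 CHO cells stably expressing human HTR2A, plated 18 h, loaded with calcium dye 1 h at 37 C. Agonist mode: compounds added and intracellular calcium fluorescence recorded kinetically for 2 min at 1 sec intervals.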

Test [18] can be described thus: cAMP Responsive Elements (CRE) small molecule agonists, cell-based qHTS assay (AID 1963590). The procedure, abridged:
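Test agents in DMSO were incubated 3 h at 37 C/5% CO2 with CRE-bla HEK 293T cells seeded 18 h earlier; LiveBLAzer B/G FRET substrate was added and read after 2 h at room temperature.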

Test [19] in a line: cAMP Responsive Elements (CRE) small molecule antagonists, cell-based qHTS assay (AID 1963591; active = well fitted inhibition curve with a large enough effect in the signal ratio in the repeat runs, not every such curve was filed as active; the % refers to the signal ratio). The procedure, abridged:
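Reporter line CRE-bla HEK 293T in dialyzed-FBS DMEM; cells preincubated 18 h, treated 3 h with compound plus NKH477 (0.25 uM final); LiveBLAzer FRET, 2 h RT.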

The target of test [20] is Beta-2 adrenergic receptor (Homo sapiens) (UniProt P07550). Put plainly: Adrenergic beta2 receptor (ADRB2) small molecule agonists, cell-based qHTS assay (AID 1963593).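 Note: CHO cells stably overexpressing human ADRB2.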 The essentials: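 CHO cells stably over-expressing ADRB2 were plated overnight at 37C, then dosed with compounds plus a stimulation mix containing 100uM IBMX and 25uM Ro-20-1724 for 0.5hr at room temperature. cAMP was measured by HTRF competition, 1hr.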
Chain of Beta-2 adrenergic receptor (Homo sapiens) (P07550 whole entry, looked up): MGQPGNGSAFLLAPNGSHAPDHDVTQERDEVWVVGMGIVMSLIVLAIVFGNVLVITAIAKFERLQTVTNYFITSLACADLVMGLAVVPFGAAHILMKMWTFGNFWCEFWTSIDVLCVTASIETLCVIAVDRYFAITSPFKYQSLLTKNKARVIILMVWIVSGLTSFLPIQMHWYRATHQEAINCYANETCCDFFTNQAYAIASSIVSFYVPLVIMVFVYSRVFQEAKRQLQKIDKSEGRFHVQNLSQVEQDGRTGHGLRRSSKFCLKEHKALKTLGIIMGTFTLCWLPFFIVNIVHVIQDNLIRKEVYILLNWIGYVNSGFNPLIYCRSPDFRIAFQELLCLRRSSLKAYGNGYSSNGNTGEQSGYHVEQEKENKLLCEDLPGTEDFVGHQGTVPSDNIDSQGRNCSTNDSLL

Chain of KiSS-1 receptor (Homo sapiens) (Q969F8 whole entry, looked up): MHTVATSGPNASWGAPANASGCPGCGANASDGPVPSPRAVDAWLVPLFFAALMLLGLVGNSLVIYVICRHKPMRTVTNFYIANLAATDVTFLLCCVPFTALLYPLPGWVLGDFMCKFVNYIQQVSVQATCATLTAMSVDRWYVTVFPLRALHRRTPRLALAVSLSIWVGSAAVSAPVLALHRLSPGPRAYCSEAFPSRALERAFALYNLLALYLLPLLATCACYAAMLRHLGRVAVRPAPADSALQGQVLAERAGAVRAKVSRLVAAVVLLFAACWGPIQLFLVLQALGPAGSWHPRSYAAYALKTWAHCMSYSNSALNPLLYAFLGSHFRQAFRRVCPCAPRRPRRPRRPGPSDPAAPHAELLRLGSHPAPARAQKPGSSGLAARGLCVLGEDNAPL
Chain of D(2) dopamine receptor (Homo sapiens) (P14416 whole entry, looked up): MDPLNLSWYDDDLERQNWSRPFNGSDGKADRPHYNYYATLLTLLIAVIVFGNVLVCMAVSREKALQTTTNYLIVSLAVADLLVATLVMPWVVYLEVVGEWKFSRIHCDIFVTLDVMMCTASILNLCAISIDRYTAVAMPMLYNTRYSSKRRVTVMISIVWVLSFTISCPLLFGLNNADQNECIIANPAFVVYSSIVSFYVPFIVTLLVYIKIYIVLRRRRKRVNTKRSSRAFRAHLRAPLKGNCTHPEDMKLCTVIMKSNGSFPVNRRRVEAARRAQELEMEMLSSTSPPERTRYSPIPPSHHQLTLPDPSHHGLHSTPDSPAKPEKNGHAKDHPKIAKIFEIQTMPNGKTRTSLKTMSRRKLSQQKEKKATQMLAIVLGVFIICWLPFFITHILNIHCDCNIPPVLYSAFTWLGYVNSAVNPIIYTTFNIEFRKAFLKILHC
Chain of Gonadotropin-releasing hormone receptor (Homo sapiens) (P30968 whole entry, looked up): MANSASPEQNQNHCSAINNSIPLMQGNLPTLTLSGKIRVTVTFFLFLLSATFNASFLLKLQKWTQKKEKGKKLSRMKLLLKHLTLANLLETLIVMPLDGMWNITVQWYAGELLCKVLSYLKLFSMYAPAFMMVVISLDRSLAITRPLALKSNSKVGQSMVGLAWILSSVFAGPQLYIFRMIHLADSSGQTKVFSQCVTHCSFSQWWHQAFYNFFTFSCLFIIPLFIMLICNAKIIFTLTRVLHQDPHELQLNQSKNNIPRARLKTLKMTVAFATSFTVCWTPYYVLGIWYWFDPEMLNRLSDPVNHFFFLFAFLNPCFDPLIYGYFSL
Chain of Muscarinic acetylcholine receptor M1 (Homo sapiens) (P11229 whole entry, looked up): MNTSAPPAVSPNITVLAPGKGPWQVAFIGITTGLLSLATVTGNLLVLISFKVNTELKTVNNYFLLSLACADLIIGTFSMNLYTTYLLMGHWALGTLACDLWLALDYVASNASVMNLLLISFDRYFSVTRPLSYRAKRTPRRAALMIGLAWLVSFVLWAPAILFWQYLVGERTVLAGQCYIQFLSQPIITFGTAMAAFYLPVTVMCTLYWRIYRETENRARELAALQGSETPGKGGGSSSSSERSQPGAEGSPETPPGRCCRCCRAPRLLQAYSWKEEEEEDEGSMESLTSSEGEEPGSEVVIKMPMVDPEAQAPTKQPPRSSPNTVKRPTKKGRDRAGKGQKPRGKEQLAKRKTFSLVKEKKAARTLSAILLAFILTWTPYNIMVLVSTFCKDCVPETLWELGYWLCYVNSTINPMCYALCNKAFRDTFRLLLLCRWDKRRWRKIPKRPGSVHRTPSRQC
Chain of 5-hydroxytryptamine receptor 2A (Homo sapiens) (P28223 whole entry, looked up): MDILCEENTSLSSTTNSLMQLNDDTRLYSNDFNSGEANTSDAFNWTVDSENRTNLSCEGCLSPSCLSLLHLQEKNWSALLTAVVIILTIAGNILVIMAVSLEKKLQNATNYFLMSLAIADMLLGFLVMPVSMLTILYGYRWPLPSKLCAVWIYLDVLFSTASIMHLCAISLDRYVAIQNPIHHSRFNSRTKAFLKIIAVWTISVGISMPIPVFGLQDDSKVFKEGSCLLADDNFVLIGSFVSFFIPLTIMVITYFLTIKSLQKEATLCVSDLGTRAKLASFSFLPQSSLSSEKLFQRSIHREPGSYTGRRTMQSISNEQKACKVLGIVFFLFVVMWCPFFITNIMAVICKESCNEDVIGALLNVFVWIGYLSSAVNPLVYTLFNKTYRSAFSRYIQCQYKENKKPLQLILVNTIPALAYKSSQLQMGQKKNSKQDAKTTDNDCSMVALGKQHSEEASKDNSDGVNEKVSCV

On to `Nc1cc(Cl)c(-c2cc(Cl)c(N)cc2Cl)cc1Cl`, for which the Potency in test [1] is 27.3 µM (active) and 48.6 µM (active); in test [2] it was 3.06 µM (active) and inactive; in test [8], 51.3 µM (active); in [9], 32.4 µM (active); in test [10], 5.29 µM (active). Also, the Potency entry in test [3], in [4], in [5], in [6], in test [7] and in [11] was “inactive” throughout. Further, the Potency entry in test [12], in test [13] and in [14] was “inactive” each time.
With `O=c1n(CC2CO2)c(=O)n(CC2CO2)c(=O)n1CC1CO1` (centres undefined), the Potency result in test [1], in test [3], in test [4], in test [5], in test [6] and in [7] was “inactive” each time. For the same compound, the Potency result in test [9], in test [11], in test [12], in test [13] and in test [14] was “inactive” in each case. Besides, the Potency in test [2] is 60.8 µM (active) and 68.6 µM (active); in test [15] it was 18.1 µM (active) and 20.4 µM (active).
For the compound `COC(=O)c1ccc(C=O)cc1`, the Potency entry in test [1], in test [2], in test [3], in [4], in [5] and in [6] was “inactive” each time. Also, the Potency result in [7], in test [16], in [9], in test [15], in test [10] and in [17] was “inactive” each time. For the same compound, the Potency result in test [11], in test [18], in test [19], in test [12], in test [20] and in [13] was “inactive” throughout. Further, in test [14], the Potency result is “inactive”.
In the case of `Cc1nnc(NS(=O)(=O)c2ccc(N)cc2)s1`, the Potency result in [1], in test [2], in [3], in test [4], in test [5] and in [6] was “inactive” in each case. Further, the Potency result in test [7], in test [16], in [9], in test [15], in test [18] and in test [19] was “inactive” throughout. Also, the Potency result in [12], in test [20], in test [13] and in test [14] was “inactive” each time.
Regarding `Nc1cc([N+](=O)[O-])ccc1C(=O)O`, the Potency result in test [1], in test [2], in test [3], in [4], in test [5] and in test [6] was “inactive” throughout. Also, the Potency result in test [7], in test [8], in [9], in [15], in test [10] and in test [17] was “inactive” in each case. Moreover, the Potency entry in test [11], in test [18], in [19], in test [12], in test [13] and in test [14] was “inactive” each time.
In the case of `CCO[Si](CCCNC(N)=O)(OCC)OCC`, the Potency result in [1], in test [2], in test [3], in test [4], in [5] and in test [6] was “inactive” in each case. Further, the Potency result in [7], in test [8], in test [9], in test [10], in [17] and in test [11] was “inactive” in each case. The Potency entry in test [18], in test [19], in test [20], in test [13] and in [14] was “inactive” in each case.
Consider `Cc1cc(Cc2cc(C)cc(C(C)(C)C)c2O)c(O)c(C(C)(C)C)c1`, for which the Potency in [1] was 13.8 µM (active) and 13.7 µM (active); in [16] it was “inactive and 36.3 µM (active)”; in [12], 34.6 µM (active) and inactive. The Potency result in test [2], in [3], in test [4], in [5], in test [6] and in [7] was “inactive” each time. Besides, the Potency entry in test [9], in test [10], in [17], in test [11] and in test [13] was “inactive” in each case.
On to `C=C1C2CCC(C2)C1(C)C` (centres undefined), for which the Potency entry in test [1], in test [2], in test [3], in test [4], in test [5] and in test [6] was “inactive” in each case. Further, the Potency result in test [7], in test [16], in test [9], in test [15], in test [10] and in test [17] was “inactive” throughout. Moreover, the Potency entry in test [11], in test [18], in test [19], in test [12], in test [13] and in test [14] was “inactive” in each case.
